The panel holds about 83,000 compounds, 20% with a hit somewhere; the sample as a whole holds those more often.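 Growth was measured after 48 h exposure to one concentration of compound in 96-well plates. Values under 10 count as active.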 The source made the active and inactive calls.
Columns and labels:
Assay in all cases: NCI-60 one-dose screen, 48 h (100 = growth as untreated, 0 = no growth, -100 = all killed)
Conditions in all cases: 10 µM
[1] = test system: NCI-H23 lung
[2] = test system: NCI-H226 lung
[3] = test system: NCI-H322M lung
[4] = test system: HOP-62 NSCLC
[5] = test system: HOP-92 NSCLC
[6] = test system: NCI-H522 lung
[7] = test system: A549/ATCC NSCLC
[8] = test system: 786-0 renal
[9] = test system: DU-145 prostate
[10] = test system: K-562 leukemia
[11] = test system: MALME-3M melanoma
[12] = test system: MDA-MB-231 breast
[13] = test system: RXF 393 renal
[14] = test system: SF-268 CNS
[15] = test system: SF-295 CNS
[16] = test system: SF-539 CNS
[17] = test system: UACC-257 melanoma
[18] = test system: M14 melanoma
[19] = test system: NCI-H460 lung
[20] = test system: COLO 205 colon

Measured: growth

CCN(CC)CCOC(=O)c1ccc(NC(=O)Nc2cccc(Cl)c2)cc1
inactive: [1] 95.8% | [2] 99.6% | [3] 103% | [4] 93.4% | [5] 85.1% | [6] 86.7% | [7] 91.4% | [8] 95.5% | [9] 105% | [10] 91.1% | [11] 97.6% | [12] 93.7% | [13] 99.4% | [14] 97.3% | [15] 93% | [16] 98.7% | [17] 91% | [18] 103%

CC(=O)c1ccc(NCn2nc(-c3ccc(Cl)cc3)oc2=S)cc1
inactive: [1] 104% | [2] 106% | [4] 69.9% | [19] 106% | [5] 104% | [6] 92% | [7] 79.2% | [8] 105% | [20] 107% | [9] 109% | [10] 88.1% | [11] 114% | [12] 87.8% | [13] 117% | [14] 109% | [15] 102% | [16] 95% | [17] 93% | [18] 104%

CCOC(=O)c1c(C)n(-c2ccc(Cl)cc2)c2ccc(OC(=O)/C=C/c3ccccc3)cc12
inactive: [1] 93.3% | [2] 95.1% | [3] 94.8% | [4] 95% | [5] 58% | [6] 82.3% | [7] 67.7% | [8] 94.3% | [20] 93.1% | [9] 91% | [10] 25.4% | [11] 72.9% | [12] 63.4% | [13] 73.7% | [14] 94.1% | [15] 79.4% | [16] 92.7% | [17] 84.2% | [18] 83.1%

COC(=O)[C@]12CC[C@@H](C)[C@H](C)[C@@H]1C1=CC[C@@H]3[C@@]4(C)C/C(=N\O)[C@H](O)[C@@]5(C)COC(=C45)C[C@@]3(C)[C@]1(C)CC2
active: [1] -75.7% | [2] -76.7% | [3] -77.2% | [4] -96.7% | [6] -84.7% | [7] -90.6% | [8] -81% | [20] -91.9% | [9] -94.8% | [10] -58.4% | [11] -71.1% | [12] -59.3% | [13] -73.4% | [14] -78.6% | [15] -88.5% | [16] -75.2% | [17] -90.5% | [18] -82.3%

COc1ccc(-c2n/c(=C\c3c(O)[nH]c4ccccc34)cc3c2=Nc2ccccc2-3)cc1
active: [8] -31.3% | [10] -8.09% | [14] 5.04% | [18] 3.99%
inactive: [1] 33.8% | [2] 59.7% | [3] 96% | [4] 86.2% | [5] 42.1% | [6] 63.1% | [7] 37.4% | [20] 35.9% | [9] 19.1% | [12] 30.6% | [13] 44.8% | [15] 38.5% | [16] 82.6% | [17] 91.8%

CS(=O)(=O)Nc1ccc(Nc2c3ccccc3nc3cc(Cl)ccc23)cc1
inactive: [1] 42.7% | [3] 50.6% | [4] 25% | [6] 16.2% | [8] 19.6% | [20] 43.1% | [9] 24.2% | [10] 20.6% | [11] 28.3% | [12] 86.5% | [13] 20.9% | [14] 37.6% | [16] 30.7% | [17] 48% | [18] 36.6%
active: [2] -4.26% | [5] -10.7% | [7] 9.01% | [15] -13.5%

CC1(C)CC(=O)c2c(nc3ccc(Cl)cc3c2-c2ccccc2)C1
active: [13] 3.11%
inactive: [1] 89.9% | [2] 97.6% | [3] 103% | [4] 92.1% | [5] 45.6% | [6] 73% | [7] 95.7% | [8] 101% | [20] 94.5% | [9] 106% | [10] 55.7% | [12] 85% | [14] 90.9% | [15] 76% | [16] 97.9% | [17] 106% | [18] 99.9%

CCOC(=O)Nc1ccc2c(c1)C(=O)N(CCOC)c1ccccc1O2
inactive: [1] 52% | [2] 77.1% | [3] 43% | [4] 43% | [5] 45% | [6] 18.4% | [7] 44.8% | [8] 45.3% | [20] 13% | [9] 43.8% | [10] 20.3% | [11] 61.2% | [12] 62.3% | [13] 56% | [14] 56.9% | [15] 28.8% | [16] 30.3% | [17] 61.7% | [18] 19.8%

CN(C)c1ccc2cc(-c3cc4c(oc3=O)-c3ccccc3OC4O)c(=O)oc2c1 (stereo not drawn)
inactive: [3] 39% | [4] 12.1% | [7] 39.5% | [9] 11% | [14] 56.9% | [16] 19% | [17] 42.9%
active: [1] -3.16% | [2] -14.9% | [6] -57.2% | [8] -15.7% | [20] -56.2% | [10] -55.8% | [11] -59.3% | [12] -39.8% | [15] -56.4% | [18] -47.8%

O=C1c2cc(Cl)ccc2-c2c(O)cc(Cl)cc21
inactive: [1] 49.3% | [2] 94% | [3] 109% | [4] 89.6% | [5] 52.8% | [6] 76.2% | [7] 105% | [8] 103% | [20] 92% | [9] 98.8% | [10] 57.2% | [12] 79.2% | [13] 68.8% | [14] 86.1% | [15] 99.1% | [16] 80.7% | [17] 105% | [18] 91.8%

Cc1ccc2nc3[nH]c(=O)[nH]c(=O)c3c(N)c2c1
inactive: [1] 91.9% | [2] 100% | [3] 73.3% | [4] 84.3% | [5] 76% | [6] 83.9% | [7] 89% | [8] 78.7% | [20] 91.2% | [9] 77.2% | [10] 96.2% | [12] 95.8% | [13] 77.7% | [14] 88.5% | [15] 90.9% | [16] 92.3% | [17] 88.9% | [18] 96%

O=C(Nc1cccc([N+](=O)[O-])c1)NN1CCCCCC1
inactive: [1] 105% | [2] 95.7% | [3] 111% | [4] 111% | [5] 80.8% | [6] 90% | [7] 87% | [8] 96.3% | [20] 104% | [9] 94.7% | [10] 84.1% | [12] 77.7% | [13] 113% | [14] 98.1% | [15] 94% | [16] 86.9% | [17] 105% | [18] 110%

C/C(=N\NC(=O)c1sc(=S)n(C)c1N)c1cc2ccccc2o1
inactive: [1] 71.6% | [2] 73.9% | [3] 45.4% | [4] 69.4% | [5] 58.8% | [6] 36.2% | [7] 45.4% | [8] 57.3% | [20] 107% | [9] 77.4% | [11] 99.3% | [12] 36% | [14] 55.9% | [16] 71.9% | [17] 56.5% | [18] 40.8%
active: [10] -10.9% | [15] -20.6%

Cc1nc2ccc(-n3c(-c4ccc(Cl)cc4)nc4ccccc4c3=O)cc2n1Cc1ccccc1
inactive: [1] 87.8% | [2] 87.8% | [3] 96.5% | [4] 81.9% | [5] 80.3% | [6] 74.2% | [7] 79.6% | [8] 105% | [20] 93.8% | [9] 95.2% | [10] 85.6% | [11] 89.4% | [12] 88.1% | [13] 104% | [14] 92.4% | [15] 90.2% | [16] 96.8% | [17] 78.2% | [18] 95.1%

COc1ccc(-c2nc(NC(=O)CS(=O)(=O)c3ccc(F)cc3)sc2C)cc1
inactive: [1] 37% | [2] 93.9% | [3] 69.5% | [4] 65.3% | [5] 37% | [6] 49% | [7] 54.2% | [8] 60.9% | [20] 88.8% | [9] 79% | [10] 26.4% | [11] 55.2% | [13] 14.4% | [14] 65.3% | [15] 25.1% | [16] 73.6% | [17] 65.1% | [18] 44%
active: [12] -37.1%

COc1cc(C2C=C(c3ccc(Cl)c(Cl)c3)N=C3SC(C)=CN32)cc(OC)c1OC (stereo not drawn)
inactive: [1] 79.5% | [2] 50.5% | [4] 91.1% | [19] 77.5% | [5] 81.9% | [6] 57.2% | [7] 83.8% | [8] 85.6% | [20] 81.3% | [9] 80.3% | [10] 32.1% | [11] 82.9% | [12] 89% | [13] 67.1% | [14] 87.8% | [15] 75.6% | [16] 81% | [17] 98.8% | [18] 86.4%

COc1cc(C2C(C#N)=C(c3c[nH]c4ccccc34)Nc3nc(N)[nH]c(=O)c32)cc(OC)c1OC (stereo not drawn)
active: [6] -11.7%
inactive: [1] 80.7% | [2] 86.3% | [3] 104% | [4] 82.9% | [5] 47.8% | [7] 105% | [8] 100% | [20] 65% | [9] 86.5% | [10] 50.4% | [11] 71.1% | [12] 89.5% | [13] 73.2% | [14] 88.3% | [15] 97.6% | [16] 48.4% | [17] 99.1% | [18] 95.7%

— PubChem BioAssay (NCI)
